Drawing on the supplement of paper PMC10849652, this text covers log2 fold change for 22 targets.

About 7,900 targets were measured; listed, in parts, are those with a hit and a random draw of the rest. About 0.6% of all pairs of compound and target were hits.

Sequence of UniProt P13473 (P13473 whole entry, looked up): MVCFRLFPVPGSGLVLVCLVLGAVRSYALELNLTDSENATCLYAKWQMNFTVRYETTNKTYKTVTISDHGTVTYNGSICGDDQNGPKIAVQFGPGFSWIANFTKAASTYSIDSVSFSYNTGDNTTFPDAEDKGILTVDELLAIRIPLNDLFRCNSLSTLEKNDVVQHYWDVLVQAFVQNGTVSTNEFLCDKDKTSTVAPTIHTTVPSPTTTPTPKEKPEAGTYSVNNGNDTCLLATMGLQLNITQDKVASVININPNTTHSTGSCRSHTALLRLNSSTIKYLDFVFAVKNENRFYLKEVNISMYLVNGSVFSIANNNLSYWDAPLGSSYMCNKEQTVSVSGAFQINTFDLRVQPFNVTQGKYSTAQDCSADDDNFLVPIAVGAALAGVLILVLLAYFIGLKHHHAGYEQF
Sequence of UniProt Q9UBF1 (Q9UBF1 whole entry, looked up): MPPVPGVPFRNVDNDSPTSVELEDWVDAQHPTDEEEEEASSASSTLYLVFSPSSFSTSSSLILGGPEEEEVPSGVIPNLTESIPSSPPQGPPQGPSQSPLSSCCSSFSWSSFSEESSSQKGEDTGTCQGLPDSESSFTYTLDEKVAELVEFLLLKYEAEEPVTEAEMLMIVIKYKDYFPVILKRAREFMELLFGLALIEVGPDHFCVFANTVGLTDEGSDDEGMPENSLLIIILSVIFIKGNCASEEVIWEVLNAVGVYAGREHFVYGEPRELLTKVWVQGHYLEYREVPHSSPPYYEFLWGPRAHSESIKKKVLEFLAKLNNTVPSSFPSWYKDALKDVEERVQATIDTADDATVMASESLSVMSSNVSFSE
Sequence of UniProt Q9BPX6 (Q9BPX6 whole entry, looked up): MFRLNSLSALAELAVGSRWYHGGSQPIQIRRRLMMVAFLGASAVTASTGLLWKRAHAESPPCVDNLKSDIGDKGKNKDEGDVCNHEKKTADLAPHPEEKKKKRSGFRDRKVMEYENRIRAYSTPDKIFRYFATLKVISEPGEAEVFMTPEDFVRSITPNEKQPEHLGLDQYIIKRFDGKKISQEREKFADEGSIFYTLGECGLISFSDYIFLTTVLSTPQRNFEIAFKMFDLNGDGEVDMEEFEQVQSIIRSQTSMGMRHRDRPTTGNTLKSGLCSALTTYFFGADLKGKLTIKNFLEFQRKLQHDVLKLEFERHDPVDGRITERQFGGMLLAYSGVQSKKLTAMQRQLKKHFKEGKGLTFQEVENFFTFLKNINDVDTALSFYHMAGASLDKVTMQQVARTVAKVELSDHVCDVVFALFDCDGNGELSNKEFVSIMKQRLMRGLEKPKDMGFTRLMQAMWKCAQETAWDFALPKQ
Sequence of UniProt Q32MZ4 (Q32MZ4 whole entry, looked up): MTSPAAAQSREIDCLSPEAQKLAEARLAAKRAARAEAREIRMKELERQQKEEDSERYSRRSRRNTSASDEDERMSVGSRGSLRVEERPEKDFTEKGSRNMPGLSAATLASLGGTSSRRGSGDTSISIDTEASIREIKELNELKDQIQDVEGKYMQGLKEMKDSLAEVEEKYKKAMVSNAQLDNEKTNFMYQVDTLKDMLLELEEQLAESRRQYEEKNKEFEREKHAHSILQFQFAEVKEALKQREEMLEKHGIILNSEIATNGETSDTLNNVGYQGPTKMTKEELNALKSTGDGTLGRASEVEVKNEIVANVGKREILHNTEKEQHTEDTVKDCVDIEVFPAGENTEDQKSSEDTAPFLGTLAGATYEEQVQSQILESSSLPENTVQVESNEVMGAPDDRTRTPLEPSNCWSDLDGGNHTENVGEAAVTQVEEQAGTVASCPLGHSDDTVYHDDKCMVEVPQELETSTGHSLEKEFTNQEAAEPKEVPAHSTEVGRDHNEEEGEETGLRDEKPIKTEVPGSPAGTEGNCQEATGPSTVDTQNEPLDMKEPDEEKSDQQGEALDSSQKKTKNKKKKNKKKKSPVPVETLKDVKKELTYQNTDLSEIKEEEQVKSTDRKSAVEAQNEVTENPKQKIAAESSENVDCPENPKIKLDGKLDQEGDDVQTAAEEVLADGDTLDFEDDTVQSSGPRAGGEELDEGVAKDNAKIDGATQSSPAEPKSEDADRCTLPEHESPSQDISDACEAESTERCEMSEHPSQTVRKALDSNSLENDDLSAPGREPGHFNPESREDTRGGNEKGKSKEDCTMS
Sequence of UniProt P49137 (P49137 whole entry, looked up): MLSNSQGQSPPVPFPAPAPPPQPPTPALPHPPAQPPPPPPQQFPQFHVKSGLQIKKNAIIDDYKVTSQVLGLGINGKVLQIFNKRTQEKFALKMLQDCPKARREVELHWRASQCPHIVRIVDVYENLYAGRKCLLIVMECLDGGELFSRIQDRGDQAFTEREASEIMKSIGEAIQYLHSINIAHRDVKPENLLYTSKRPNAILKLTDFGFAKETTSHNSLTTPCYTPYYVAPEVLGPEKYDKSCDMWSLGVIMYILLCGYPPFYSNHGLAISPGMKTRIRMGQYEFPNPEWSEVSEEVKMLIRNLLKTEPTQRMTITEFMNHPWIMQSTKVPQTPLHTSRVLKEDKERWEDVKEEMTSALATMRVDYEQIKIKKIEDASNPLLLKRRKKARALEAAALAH
Sequence of UniProt Q08431 (Q08431 whole entry, looked up): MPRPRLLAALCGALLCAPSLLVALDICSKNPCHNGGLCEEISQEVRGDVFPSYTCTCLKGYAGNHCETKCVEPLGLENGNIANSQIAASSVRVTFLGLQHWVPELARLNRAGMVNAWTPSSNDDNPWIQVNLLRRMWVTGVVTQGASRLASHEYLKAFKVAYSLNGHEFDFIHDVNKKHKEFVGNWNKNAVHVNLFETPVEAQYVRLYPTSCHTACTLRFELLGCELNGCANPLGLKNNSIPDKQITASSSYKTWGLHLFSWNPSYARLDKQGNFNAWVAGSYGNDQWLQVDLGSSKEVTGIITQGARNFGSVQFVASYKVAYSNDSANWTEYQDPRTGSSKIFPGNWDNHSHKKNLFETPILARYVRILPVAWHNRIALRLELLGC
Sequence of UniProt P22692 (P22692 whole entry, looked up): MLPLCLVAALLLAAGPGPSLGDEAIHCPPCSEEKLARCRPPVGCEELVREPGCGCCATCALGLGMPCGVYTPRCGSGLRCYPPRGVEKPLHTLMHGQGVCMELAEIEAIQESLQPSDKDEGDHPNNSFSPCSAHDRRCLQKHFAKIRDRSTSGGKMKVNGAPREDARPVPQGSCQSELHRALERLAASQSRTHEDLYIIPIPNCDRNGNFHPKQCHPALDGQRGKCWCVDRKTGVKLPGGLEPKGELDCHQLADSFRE
Sequence of UniProt Q8NC56 (Q8NC56 whole entry, looked up): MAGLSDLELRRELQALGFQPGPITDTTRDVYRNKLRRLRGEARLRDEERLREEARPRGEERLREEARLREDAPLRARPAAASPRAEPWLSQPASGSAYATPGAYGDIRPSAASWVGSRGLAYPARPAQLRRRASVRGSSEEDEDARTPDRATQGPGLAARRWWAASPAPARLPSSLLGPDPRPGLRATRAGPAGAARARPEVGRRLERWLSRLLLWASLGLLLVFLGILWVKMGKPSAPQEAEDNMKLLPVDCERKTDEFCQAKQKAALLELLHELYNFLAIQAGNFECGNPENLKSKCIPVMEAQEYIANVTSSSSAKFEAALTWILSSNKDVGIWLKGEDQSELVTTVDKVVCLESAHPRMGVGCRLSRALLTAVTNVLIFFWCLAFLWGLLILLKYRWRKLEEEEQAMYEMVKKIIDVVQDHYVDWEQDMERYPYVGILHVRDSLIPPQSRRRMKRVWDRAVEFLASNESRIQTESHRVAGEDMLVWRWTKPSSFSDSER
Sequence of UniProt Q92615 (Q92615 whole entry, looked up): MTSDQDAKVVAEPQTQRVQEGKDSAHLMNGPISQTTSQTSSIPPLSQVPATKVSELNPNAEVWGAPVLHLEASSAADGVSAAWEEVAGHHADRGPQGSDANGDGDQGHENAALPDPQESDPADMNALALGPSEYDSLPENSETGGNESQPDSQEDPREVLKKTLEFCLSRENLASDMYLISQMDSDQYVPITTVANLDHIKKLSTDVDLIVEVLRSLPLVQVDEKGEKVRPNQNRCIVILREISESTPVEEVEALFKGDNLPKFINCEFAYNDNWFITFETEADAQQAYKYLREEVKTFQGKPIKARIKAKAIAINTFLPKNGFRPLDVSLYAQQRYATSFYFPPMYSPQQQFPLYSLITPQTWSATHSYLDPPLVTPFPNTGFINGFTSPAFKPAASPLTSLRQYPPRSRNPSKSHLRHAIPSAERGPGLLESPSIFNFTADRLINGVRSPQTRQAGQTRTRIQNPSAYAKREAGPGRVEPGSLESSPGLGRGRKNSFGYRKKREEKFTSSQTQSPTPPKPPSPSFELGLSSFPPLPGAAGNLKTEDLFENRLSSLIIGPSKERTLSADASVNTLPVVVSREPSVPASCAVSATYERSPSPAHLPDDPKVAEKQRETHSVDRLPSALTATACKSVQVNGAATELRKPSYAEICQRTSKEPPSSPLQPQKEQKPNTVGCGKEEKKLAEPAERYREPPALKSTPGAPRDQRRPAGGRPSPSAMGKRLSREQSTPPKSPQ
Sequence of UniProt Q9H6V9 (Q9H6V9 whole entry, looked up): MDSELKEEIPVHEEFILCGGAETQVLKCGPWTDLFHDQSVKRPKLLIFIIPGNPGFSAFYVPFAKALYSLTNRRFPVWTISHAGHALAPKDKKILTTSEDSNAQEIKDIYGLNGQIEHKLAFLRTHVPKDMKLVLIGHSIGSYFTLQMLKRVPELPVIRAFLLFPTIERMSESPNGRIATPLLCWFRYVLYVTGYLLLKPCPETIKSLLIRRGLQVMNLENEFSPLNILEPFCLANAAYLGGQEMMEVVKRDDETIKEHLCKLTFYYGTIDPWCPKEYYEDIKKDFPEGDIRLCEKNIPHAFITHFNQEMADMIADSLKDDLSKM

Compound in the assay: Cc1ccc(-n2nc(C(C)(C)C)cc2NC(=O)Nc2ccc(OCCN3CCOCC3)c3ccccc23)cc1 [doramapimod]
In words: log2 fold change, soluble protein after heating vs DMSO (PISA); higher = thermal stabilisation; K562 cells, 10 uM, 30 min; active = over 0.2 and 3.5 SD of the protein, either way, in both replicates (recomputed). The gist of the method:
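K562 cells (2×10^6 cells/mL) were treated with 10 μM compound for 30 min, and aliquots were heated for 3 min over 48°C-58°C. Pooled aliquots were extracted in PBS with 0.5% NP-40 at 4°C, and the supernatant after 21,000xg for 90 min was measured by TMTpro 16plex LC-MS/MS with channel sums equalised. Reported thermal stability, relative to control samples and from duplicates, is a log2 fold change.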
Turning to MIEF1 (UniProt Q9NQG6), the log2 fold change was 0.007 (inactive).
For the target LDAH isoform 2 (UniProt Q9H6V9), the log2 fold change was 0.019 (inactive).
Consider MAPKAPK2 (UniProt P49137), for which the log2 fold change was 0.147 (inactive).
In the case of LIAS (UniProt O43766), the log2 fold change was 0 (inactive).
Turning to MFSD5 isoform 2 (UniProt Q6N075), the log2 fold change was 0.004 (inactive).
With LARP4B (UniProt Q92615), the log2 fold change was 0.048 (inactive).
Take LAMP2 (UniProt P13473): the log2 fold change was -0.039 (inactive).
On to MAGEC2 (UniProt Q9UBF1), for which the log2 fold change is -0.036 (inactive).
For the target IGFBP4 (UniProt P22692), the log2 fold change is 0 (inactive).
Consider ILF3 isoform 7 (UniProt Q12906), for which the log2 fold change is 0.118 (inactive).
With LTV1 (UniProt Q96GA3), the log2 fold change was 0.128 (inactive).
Regarding MICU2 (UniProt Q8IYU8), the log2 fold change was -0.009 (inactive).
For MCUR1 (UniProt Q96AQ8), the log2 fold change is -0.002 (inactive).
Take KDM1A isoform 2 (UniProt O60341): the log2 fold change was -0.028 (inactive).
Turning to LEMD2 (UniProt Q8NC56), the log2 fold change is 0.079 (inactive).
As to LRRFIP1 (UniProt Q32MZ4), the log2 fold change was -0.025 (inactive).
With LPIN1 isoform 7 (UniProt Q14693), the log2 fold change was 0.067 (inactive).
The result for MFN1 (UniProt Q8IWA4) reads 0.02 (inactive); that for KIF1B isoform 4 (UniProt O60333), 0.029 (inactive).
As for MFGE8 (UniProt Q08431), the log2 fold change was 0.046 (inactive).
On to MCCC2 (UniProt Q9HCC0), for which the log2 fold change is 0 (inactive).
The result for MICU1 isoform 3 (UniProt Q9BPX6) reads -0.011 (inactive).
